# Bioassay records (PubChem)
# WRN helicase inh: blocks human WRN helicase; Q14191; WRN helicase unwinding, fluorescent forked duplex, kinetic; Potency, µM (titrated, usually from 114 µM), for inactives: at the top dose activity change, negative = inhibition, actives largely listed as inhibitors; actives 0.46% (n = 360,000); further: potency means the concentration at half of the fitted maximal effect; on the % scale 0 is the no-effect control and ±100 the full control effect; nearly all actives have a fitted effect of over 55% in size
#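 Fluorescence dequenching readout, ex 525 nm/em 598 nm, kinetic mode: forked duplex DNA (100 nM final) with adjacent fluorophore and quencher unwound by WRN (20 nM final) with 2 mM ATP. Compound preincubation 15 min, room temperature.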
# PLK1 PBD inh: inhibitors of human PLK1 polo-box domain binding. AID 720504. Potency, µM, for inactives: max response, negative = inhibition, most hits filed as inhibitors. actives 2.8% (n = 360,000). P53350. Plk1 PBD binding of FITC phosphopeptide, fluorescence polarization; further: potency means the concentration at half of the fitted maximal effect; series mostly up to about 57 µM; on the % scale 0 is the no-effect control and ±100 the full control effect; nearly all actives have a fitted effect of over 65% in size
# Target sequence (P53350 whole entry, looked up, the tested form may be a part): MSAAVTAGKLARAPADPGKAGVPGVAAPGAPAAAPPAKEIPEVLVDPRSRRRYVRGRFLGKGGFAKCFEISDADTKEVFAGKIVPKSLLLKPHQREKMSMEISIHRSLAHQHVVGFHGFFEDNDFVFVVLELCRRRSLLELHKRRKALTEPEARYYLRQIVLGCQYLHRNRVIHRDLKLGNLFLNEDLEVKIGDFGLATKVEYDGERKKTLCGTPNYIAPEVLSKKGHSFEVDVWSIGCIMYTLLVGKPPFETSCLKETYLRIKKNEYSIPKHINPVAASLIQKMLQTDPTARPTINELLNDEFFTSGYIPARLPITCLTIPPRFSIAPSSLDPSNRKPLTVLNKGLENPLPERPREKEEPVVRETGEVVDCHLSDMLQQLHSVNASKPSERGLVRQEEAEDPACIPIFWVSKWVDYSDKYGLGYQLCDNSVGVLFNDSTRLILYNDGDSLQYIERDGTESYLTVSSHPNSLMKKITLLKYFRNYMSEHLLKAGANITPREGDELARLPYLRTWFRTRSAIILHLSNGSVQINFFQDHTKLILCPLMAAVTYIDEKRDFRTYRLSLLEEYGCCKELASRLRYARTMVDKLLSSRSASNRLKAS
# TCR activator: activators of T cell receptors; primary human leukocytes, anti-CD3, IL-2 HTRF, 48 h; 330,000 tested, under 10 active; Potency, µM (series often up to 9.22 µM), for inactives: top-dose activation of IL-2 secretion, most hits filed as activators; further: % of control where 0% means no effect
#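 Primary human leukocytes incubated 48 hr with anti-CD3 beads plus compound, without co-stimulation. Secreted IL-2 measured by HTRF (europium cryptate/d2 anti-IL-2 pair, 320 nm excitation, 665 nm emission).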
# PI5P4K alpha inh: inhibitors of human PI5P4K alpha. P48426. PI5P4Kalpha enzyme, ADP-Glo luminescence, 60 min; active compounds read low. AID 652105. max response, %. actives 1.2% (n = 330,000); active means max response of -50% or lower; inconclusive means between -30% and -50%; inactive means -30% or higher; further: value at the top dose of about 77 µM; on the % scale 0 is the no-effect control and ±100 the full control effect
#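 Luminescence from ADP-Glo served as readout of PI5P4Kalpha activity in a qHTS format. Reaction: enzyme, substrate, compound, ATP at 5 microM final, 60 min at RT.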
# VDR inh: blocks the human vitamin D receptor; actives 0.93% (n = 400,000); P11473; VDR-SRC2-3 peptide fluorescence polarization, 2 h; AID 504847; Potency, µM, for the others: max response, negative = inhibition, actives largely listed as inhibitors; further: potency means the concentration at half of the fitted maximal effect; on the % scale 0 is the no-effect control and ±100 the full control effect
#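 Compounds are added to VDR with labelled SRC2-3 coactivator peptide and held 2 h at room temperature. Inhibition of the VDR–peptide interaction is then read as a change in fluorescence polarization.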
# FEN1 inh: blocks human flap endonuclease 1; P39748; Recombinant FEN1 flap cleavage, fluorescence, 15 min; Potency, µM (series often up to 114 µM), inactives show top-dose activity change, negative = inhibition, actives largely listed as inhibitors; actives 0.35% (n = 390,000); further: potency means the concentration at half of the fitted maximal effect; on the % scale 0 is the no-effect control and ±100 the full control effect; nearly all actives have a fitted effect of over 65% in size
#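 Reaction started by adding substrate (50 nM final) to 10 nM enzyme after 15 min room-temperature compound preincubation. Reads at 0 and 15 min, with data normalized and fitted to a four-parameter Hill equation.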
# USP1-UAF1 confirm: validation of human USP1/UAF1 inhibitors. shares compounds with VDR inh. Ub-Rhodamine cleavage, fluorescence kinetic read. Potency, µM (top dose mostly 56.8 µM), without a hit: at the highest dose activity change, negative = inhibition, hits mostly inhibitors. actives 50% (n = 50)
# VDR inh confirm: confirmation of human vitamin D receptor inhibitors | actives 89% (n = 840) | shares compounds with VDR inh | VDR-coactivator inhibition assay, qHTS confirmation | Potency, µM, most hits filed as inhibitors | AID 602199; further: potency means the concentration at half of the fitted maximal effect
# VDR FP fluor: confirmation of human VDR-coactivator binding inhibitors, fluorescein label; shares compounds with VDR inh; VDR-coactivator binding, fluorescein fluorescence polarization; Potency, µM (titrated, usually from 57.1 µM), for inactives: top-dose activity change, negative = inhibition, most hits filed as inhibitors; actives 48% (n = 840); AID 602200; further: potency means the concentration at half of the fitted maximal effect
# VDR bla: confirmation of human vitamin D receptor inhibitors in reporter cells; shares compounds with VDR inh; VDR beta-lactamase reporter cells, FRET ratio; cells co-treated with VDR agonist LG190178; Potency, µM (top dose mostly 46.1 µM), inactives show at the highest dose activity change, negative = inhibition, most hits filed as inhibitors; actives 23% (n = 840); further: potency means the concentration at half of the fitted maximal effect; on the % scale 0 is the no-effect control and ±100 the full control effect
# VDR viability: counter-screen for vitamin D receptor inhibitors: cytotoxicity; Potency, µM (series often up to 48.3 µM), for inactives: at the top dose activity change, negative = cytotoxicity, most hits filed as cytotoxic; cytotoxicity counter-screen, cell viability, qHTS; AID 602204; actives 18% (n = 840); shares compounds with VDR inh;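 further: potency means the concentration at half of the fitted maximal effect; plate controls were DMSO for no effect and high-concentration cycloheximide for full effect; nearly all actives have a fitted effect of over 75% in size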
# * hit, by the source's call; ? = inconclusive; nt = not tested or not shown; [ ] = dose if it differs, or a comment. Sampled rows, rich in hits. Any-hit rate of the full collection: about 3.7%. Unless noted, the call rests on the fitted dose curve; in most records, active means well fitted curve in the direction sought with a large enough effect; inconclusive means small, poorly fitted or top-dose-only effect, or another doubt; inactive means no such curve, though single readings can be large; an effect the other way counts as inactive or inconclusive.
SMILES,WRN helicase inh,PLK1 PBD inh,TCR activator,PI5P4K alpha inh,VDR inh,FEN1 inh,VDR inh confirm,VDR FP fluor,VDR bla,VDR viability,others
O=S(=O)(NCCc1cn(S(=O)(=O)c2ccccc2)c2ccccc12)c1ccccc1,nt,nt,nt,nt,1%,-12%,nt,nt,nt,nt,
Cn1c(/C(C#N)=C/c2ccc(C(F)(F)F)cc2)nc2ccccc21,nt,nt,nt,nt,28µM*,-21%,14*,8.9µM*,18µM*,?,
CCOC(=O)C1CCCN(S(=O)(=O)c2ccc3[nH]c(=O)ccc3c2)C1 (stereo unspecified),nt,nt,nt,nt,1%,5%,nt,nt,nt,nt,
CC(=O)Nc1sc(N/N=C\c2ccccc2)nc1-c1cccs1,-35%[57.1 µM],?,1%[46.1 µM],-29,32µM*,2%,3.4*,?,-2%,-10%,
Cc1cc(NC(=O)c2ocnc2C)no1,-6%,24µM*,-5%,nt,?,0%,nt,nt,nt,nt,
CCOc1ccc(S(=O)(=O)NCc2nc3cccnc3n2Cc2ccccc2OC)cc1,nt,nt,nt,nt,15%,10%,nt,nt,nt,nt,
O=C(CCN1CCc2ccccc2CC1)c1ccc2c(c1)OCCO2,?,13µM*,2%,nt,?,-11%,13*,11µM*,?,?,
CN(C)c1ccc(C=Nc2ccc(N(C)C)cc2)cc1,-7%,-9%,?,-7,?,-20%,10*,?,6%,-11%,
CCOC(=O)COc1ccccc1/C=C\[N+](=O)[O-],32µM*,7.5µM*,0%[46.1 µM],-8,11µM*,6%,3.4*,?,4.6µM*,8.2µM*,
CCOc1ccc(NC(=O)CCC(=O)c2ccc(OC)cc2)cc1,-1%,-14%,nt,3,-7%,18%,nt,nt,nt,nt,
c1ccc(-c2ccc(C3=Nn4c(Cn5nnc6ccccc65)nnc4SC3)cc2)cc1,-18%,4.7µM*,9%,?,?,-3%,14*,10µM*,-9%,-9%,
C=CC(C)(C)c1[nH]c2ccccc2c1C1=C(O)C(=O)C(c2c[nH]c3c(CC=C(C)C)cccc23)=C(O)C1=O,nt,nt,nt,nt,18µM*,nt,nt,nt,nt,nt,USP1-UAF1 confirm=?
NC(=O)NC(CC(=O)NCCc1ccc(S(N)(=O)=O)cc1)c1ccccc1Cl (stereo unspecified),6%,7%,-18%,10,-4%,2%,nt,nt,nt,nt,
COc1cc(/C=C2/C(=O)N(c3ccc(C)c(C)c3)N=C2C)cc([N+](=O)[O-])c1O,-12%,-23%,1%,-11,-10%,1%,nt,nt,nt,nt,
Cc1ccccc1OCC(=O)Nc1cc(C)c(O)c(-c2nc3ccccc3o2)c1,nt,nt,nt,nt,nt,0%,nt,nt,nt,nt,
CS(=O)(=O)c1ccc(S(=O)CC(=O)OCc2ccccc2)c([N+](=O)[O-])c1 (stereo unspecified),?,2.4µM*,-4%,-7,18µM*,-18%,9.5*,13µM*,?,21µM*,
COC(CNC(=O)c1ccc2c3c(onc13)-c1ccccc1C2=O)OC,50µM*,3.4µM*,-1%,-29,40µM*,?,3.8*,?,?,?,
COc1ccc(/C=C2\C(=O)ON=C2c2ccccc2)cc1OC,-9%,3µM*,nt,-62*,35µM*,-1%,19*,?,-15%,-2%,
Cc1ccc(-n2nc3c(N4CCC(C(=O)N(C)Cc5ccccc5)CC4)nnc(C)c3c2C)cc1,nt,nt,nt,nt,15%,7%,nt,nt,nt,nt,
O=C(Cn1c(=O)c2sccc2n(CC(=O)Nc2ccc(Cl)cc2Cl)c1=O)NCCc1ccccc1,nt,nt,nt,nt,22%,0%,nt,nt,nt,nt,
CNc1ccc(Br)cc(C(=O)/C=C/c2ccc(Cl)cc2Cl)c1=O,-10%[11.6 µM],?,10%,-29,?,-21%,3.5*,?,?,10%,
CC(=O)Oc1oc(-c2ccccc2)nc1C=Nc1ccccc1,-39%,?,4%,-4,40µM*,-6%,11*,13µM*,18%,-23%,
COc1cc(/C=C2\C(=O)N(c3ccc(S(N)(=O)=O)cc3)N=C2C)ccc1OC(=O)c1ccco1,-16%[11.6 µM],3.8µM*,-6%,-1,?,-16%,10*,3.5µM*,-11%,-18%,
CCOc1cc(/C=C2/C(=O)ON=C2C)ccc1OCc1ccc(F)cc1,-16%,?,6%,nt,79µM*,-7%,?,157%,-5%,-34%,
Cc1ccc(NC(=O)Nc2nnc(SCC(=O)N3CCCCC3)s2)cc1,nt,nt,nt,nt,8%,12%,nt,nt,nt,nt,
SMILES,WRN helicase inh,PLK1 PBD inh,TCR activator,PI5P4K alpha inh,VDR inh,FEN1 inh,VDR inh confirm,VDR FP fluor,VDR bla,VDR viability,others
Cc1cc2nc3ccc(N(C)C)cc3nc2cc1N,50µM*,?,8%,?,79µM*,?,19*,92%,18%,?,
CCOc1ccc(S(=O)(=O)N2CCN(c3nc(-c4ccccc4)nc4ccccc34)CC2)cc1OCC,nt,nt,nt,nt,-21%,-4%,nt,nt,nt,nt,
COc1cccc([C@@H]2Oc3ccc(OC)cc3C[C@H]2OC(=O)N[C@H]2CCCc3ccccc32)c1,nt,nt,nt,nt,0%,nt,nt,nt,nt,nt,
CCOC(=O)c1ccc(NC(=O)c2nc(S(=O)(=O)Cc3ccccc3)ncc2Cl)cc1,-13%,12µM*,-1%,-15,32µM*,-2%,13*,?,15µM*,13µM*,
O=C(CN1C(=O)CCc2cc(S(=O)(=O)N3CCOCC3)ccc21)NCc1ccccc1,nt,nt,nt,nt,6%,-2%,nt,nt,nt,nt,
CN(C)S(=O)(=O)c1ccc2c(c1)/C(=C/c1cc3c([nH]1)CCCC3)C(=O)N2,278%,3%,-12%,-2,-19%,69%,nt,nt,nt,nt,USP1-UAF1 confirm=47µM*
CC(C)(C)c1nnc(NS(=O)(=O)c2ccc([N+](=O)[O-])cc2)s1,4%,24µM*,-5%,-14,?,22%,22*,25µM*,-10%,24%,
